The results in this text go back to PubChem BioAssay AID648 (SRMLSC, 2007).

Among all 86,000 compounds or so, about 920 (1.1%) were called active. This is one part of a sample in which actives are shown more often than they occur. Values without a mark were called inactive.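 Rule for the calls: active = viability at or below 30%; inactive = viability above 30%.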

A word on the viability: it is a read-out of living cells in per cent, often relative to untreated cells.

This assay is described as follows: inhibitors of HUVEC proliferation, primary screen, cell-based, 384-well (AID 648).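 Note: 100% = median luminescence of DMSO-only cell control wells on each plate.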 The conditions noted are these: CellTiter-Glo luminescence, 72 h, hits give low values, screened at 10 µM (by protocol). A general note: ATP-based viability assays read luminescence as a measure of living cells.
On to `Cc1ccc(CNC(=O)C2CCCN2C(=O)NCc2ccccc2)cc1` (stereo not drawn), for which the viability is 102%.

With `COc1ccccc1C(=O)N1CC2(C)CC1CC(C)(C)C2` (stereo not drawn), the viability is 94%.

For `CCC1(CC)Cc2ccccc2-c2nc3ccccc3c(=O)n21`, the viability is 102%.

Regarding `CCOC(=O)c1sc(NC(=O)CSc2nc(C)cc(C(F)(F)F)n2)c(C#N)c1C`, the viability is 88.5%.

In the case of `CCCCCCNC(=O)CSc1nccn1Cc1ccccc1`, the viability is 80.6%.

Turning to `O=C1c2ccccc2C(=O)N1CCCc1nc(-c2ccccc2)no1`, the viability is 111%.

For `O=C1CCCCC(=O)c2ccccc2N1`, the viability is 98.7%.

Regarding `COc1ccc(/C=C/C(=O)Nc2c(C)nn(C)c2C)cc1COc1ccc(Br)cc1`, the viability was 46.5%.

Consider `Cc1ccc(S(=O)(=O)NCCSC(C)(C)C)cc1`, for which the viability was 103%.

As to `CC(Oc1ccc(Cl)cc1)c1ccnn1S(C)(=O)=O` (stereo not drawn), the viability is 73.7%.

For `COC(=O)c1[nH]c2ccc(Br)cc2c1NC(=O)Oc1ccccc1`, the viability is 86.1%.

Consider `CCN(CC)C(=O)CSc1nnc(-c2cccc(OC)c2)o1`, for which the viability is 104%.

Regarding `OCCCN1c2ccccc2Nc2nnc(-c3ccccc3)cc21`, the viability is 69.2%.

Regarding `CC(C)NC(=O)C(=O)NCCN1CCN(S(=O)(=O)c2ccc(Cl)cc2)CC1`, the viability was 114%.

As for `Clc1ccc(COn2c(-c3ccc(Cl)cc3Cl)nc3ncccc32)cc1`, the viability was 86%.

For `O=C(NCc1ccccc1)C1CCCN(S(=O)(=O)c2cccs2)C1` (stereo not drawn), the viability is 93%.

As to `COc1cccc(-c2nnc(NC(=O)c3ccc(S(=O)(=O)N(CC(C)C)CC(C)C)cc3)o2)c1`, the viability is 23.6% (active).

Take `CC(=O)Oc1ccc(C(C)=O)c2c1OCCO2`: the viability was 82.4%.

Consider `COc1ccc(CC(=O)Nc2ccc(-c3nnc(-c4ccc(C)cc4)o3)cc2)cc1`, for which the viability is 61.7%.

Regarding `CN=C1SC(CC(=O)Nc2ccc(C(=O)O)cc2)C(=O)N1C` (stereo not drawn), the viability was 88%.

`COn1c(=O)c(=O)n(OC)c2ccccc21`: the viability was 105%.

For the compound `O=C(Nc1ccccc1)c1ccc2c(c1)OCO2`, the viability is 94%.

Take `O=C(O)[C@@H]1CCCN1c1ncnc2sc3c(c12)CCC3`: the viability is 99%.

Consider `Cc1cccc(C)c1N1CCN(S(=O)(=O)N2CCOCC2)CC1`, for which the viability was 108%.

Turning to `CCc1c(-c2ccccc2)nc(N)c(C#N)c1-c1cccs1`, the viability was 102%.

For `Cc1nc(Nc2ccc3c(c2)OCCO3)c2nnn(Cc3ccccc3Cl)c2n1`, the viability is 29.5% (active).

For `N/C(=N\OC(=O)Nc1ccc(Cl)c(Cl)c1)c1ncc(C(F)(F)F)cc1Cl`, the viability is 60.3%.

Take `O=C(O)CSCC(=O)Nc1cccc(C(F)(F)F)c1`: the viability was 89.5%.

In the case of `CCC(=O)Nc1sc(C(=O)N2CCCCC2)c(C)c1C#N`, the viability was 98.7%.

`Cc1ccc(C2(C(F)(F)F)N=C3Sc4cc(C)cc(C)c4N3C(=O)N2)cc1` (stereo not drawn): the viability is 21.8% (active).

In the case of `COc1cccc(NC(=O)Cc2ccc(C)cc2)c1`, the viability was 95.9%.

As to `CC(C)(C)n1nnnc1C(c1ccc(F)cc1)N1CCN(Cc2ccc3c(c2)OCO3)CC1` (stereo not drawn), the viability was 89%.

Take `COc1ccc(-c2cc(C(F)(F)F)nc(NCc3cccnc3)n2)cc1`: the viability is 88.9%.

For the compound `O=C(NCC1CCCO1)c1ccc2ccccc2n1` (stereo not drawn), the viability was 89.6%.

In the case of `O=C(Nc1cccc(NC(=O)c2ccco2)c1)c1cnccn1`, the viability was 83.6%.

As for `COC(=O)c1sc(=S)n(-c2ccc(Cl)cc2)c1C`, the viability is 90%.

On to `Cc1ccc(/C=N/NC(=O)C2=NNC(c3ccccc3)(c3ccccc3)C2)c(O)c1`, for which the viability is 25.4% (active).

As to `Cc1ccc(CN2CCN(/N=C/c3ccco3)CC2)c(C)c1`, the viability is 104%.

Turning to `Cc1ccc(CNC(=O)CCNS(=O)(=O)c2cccc3nonc23)cc1`, the viability is 95.1%.

For `COC(=O)c1ccccc1Oc1c(F)c(F)nc(N2CCOCC2)c1F`, the viability is 95.4%.

On to `Cc1cc(=O)oc2cc(OCC3CC(c4ccccc4Cl)=NO3)ccc12` (stereo not drawn), for which the viability was 44.4%.

For `Cc1nc2ccccc2c(=O)n1CCCn1ccnc1`, the viability was 92.5%.

Turning to `Cc1ccc2oc(=O)c3cnn(CC(=O)N(Cc4ccco4)C4CCCCC4)c3c2c1`, the viability is 84%.

On to `Cc1[nH][nH]c(=O)c1C(c1ccc(-c2ccc(Cl)cc2)o1)c1c(C)[nH][nH]c1=O`, for which the viability was 24% (active).

In the case of `CCCCc1nnc(NC(=O)CS(=O)(=O)Cc2ccccc2)s1`, the viability is 107%.

Take `Cc1ccc(C(CC(=O)O)Nc2nc(N3CCCCC3)nc(N3CCCCC3)n2)cc1` (stereo not drawn): the viability was 99.9%.

With `CC(=O)Nc1ccc(NC(=O)CSCc2cnn(-c3ccccc3)c2-n2cccc2)cc1`, the viability is 89.5%.

Consider `Oc1ccc2ccc3cccc[n+]3c2c1`, for which the viability was 97.5%.

As to `COc1ccc(-c2cc(C)nc3nc(N)nn23)cc1`, the viability is 86.4%.

Turning to `c1ccc(-c2nc(NCc3ccco3)c3ccccc3n2)cc1`, the viability is 85.5%.

For `CCn1nnnc1SCC(=O)c1ccc(C)cc1C`, the viability was 92.1%.

As to `CC(C)CC[n+]1ccn(C2=C([O-])c3ccccc3C(=O)/C2=N\S(=O)(=O)c2ccccc2)c1`, the viability was 20.6% (active).

In the case of `COC(=O)C1C(=O)NCC1c1ccc(OC)cc1` (stereo not drawn), the viability was 93.7%.

Take `O=C1CSC2=NCN(c3ccccc3)CN12`: the viability is 93.5%.

With `OC(COc1ccccc1)Cn1cc(Br)cn1` (stereo not drawn), the viability is 99.8%.

As for `N=c1c2c(-c3ccccc3)c(-c3ccccc3)n(Cc3ccccc3)c2ncn1CCCO`, the viability is 1.91% (active).

Regarding `COc1ccc(Cl)cc1C(=O)NCC#N`, the viability is 91.6%.

Regarding `CC(=O)Oc1cc2c(C(=O)NCCN3CCOCC3)c(C)oc2c2ccccc12`, the viability was 4.78% (active).

In the case of `COC(=O)c1nc2ccccc2s1`, the viability is 93.3%.

Consider `CCc1cc(=O)oc2cc(OCC(=O)N3CCCc4ccccc43)ccc12`, for which the viability was 80.5%.

`Cc1ccc(S(=O)(=O)/N=C(\CN2CCOCC2)N2CCOCC2)cc1`: the viability is 89.5%.

With `CCOc1ccc(S(=O)(=O)N2CCCCCC2)c2ccccc12`, the viability was 102%.

Turning to `Fc1ccc(-n2c(Cc3ccccc3)nnc2SCc2nc(-c3ccc(Cl)cc3)no2)cc1`, the viability is 76.6%.

Consider `CCn1nc(C)c(NC(=O)/C=C/c2ccc(OC)c(COc3ccc(Br)cc3)c2)c1C`, for which the viability is 10.6% (active).

Turning to `O=C(COc1cc(Cl)c(Cl)cc1Cl)NC(=O)NC1CCCC1`, the viability is 88.8%.

Regarding `CCCc1nc(NCc2ccc3c(c2)OCO3)c2nnn(Cc3ccccc3Cl)c2n1`, the viability was 73.6%.

As to `CCC(=O)NC(Nc1nc2ccc(C)cc2s1)(C(=O)OC)C(F)(F)F` (stereo not drawn), the viability is 101%.

With `Cc1ccc(-c2csc(SCC(=O)Nc3cc(C)on3)n2)cc1`, the viability was 100%.

As for `Oc1c(CN2CCN(c3ccc(F)cc3)CC2)cc(Cl)c2cccnc12`, the viability was 5.81% (active).

With `O=C(CO/N=C/c1ccccc1O)NNC(=O)c1ccccc1Cl`, the viability is 97.1%.

Consider `Brc1ccc(-c2nnc(-c3ccccc3)o2)o1`, for which the viability was 90.9%.

Turning to `CCSc1nc(-c2ccc(OC)cc2)cc(-c2ccc(OC)cc2)c1C#N`, the viability was 100%.

`CCOC(=O)c1ccc(N2C(=O)CC(N(C)Cc3ccccc3)C2=O)cc1` (stereo not drawn): the viability is 92.5%.

Take `O=S(=O)(NC1CCCCC1)c1ccc(F)c2ccccc12`: the viability was 81.9%.

Regarding `Cc1nc(-c2ccc(NC(=O)c3cccs3)cc2)cs1`, the viability was 89.5%.

Consider `CCOc1ccc(S(=O)(=O)Nc2ccc(S(=O)(=O)Nc3cc(OC)ccc3OC)cc2)cc1`, for which the viability is 95.7%.

For `COc1ccc(N2CCN(Cc3ccc(Br)s3)CC2)cc1`, the viability was 108%.

In the case of `CC(C)Cn1c(N)c(C(=O)NCc2cccs2)c2nc3ccccc3nc21`, the viability was 3.01% (active).

With `Cc1cc(C)cc(NC(=O)c2cccc(NC(=O)C3C4CC5OC(=O)C3C5C4)c2)c1` (stereo not drawn), the viability was 92.7%.

Take `O=C(CCN1c2ccccc2Sc2ccccc21)Nc1ccccc1`: the viability was 84.5%.

For the compound `CCCn1c(=O)c2ccccc2n2c(SCC(=O)/C(C#N)=C(\C)N)nnc12`, the viability was 83.6%.

In the case of `COCc1[nH][nH]c(=O)c1C=Nc1ccc(F)cc1F`, the viability is 86.9%.

`Cc1nc(SCC(=O)Nc2cc(C)on2)c2c3c(sc2n1)CCCC3`: the viability was 75.7%.

As for `O=c1c2ccccc2nc(N/N=C/c2ccccc2)n1O`, the viability was 101%.

With `COc1ccccc1-c1nc(C#N)c(N2CCC(C(N)=O)CC2)o1`, the viability is 95.4%.

For the compound `O=C(O)CCN=C1CCc2ccccc2N1`, the viability was 95.7%.

Consider `Cc1nc2nc(COc3ccccc3)[nH]n2c(=O)c1C`, for which the viability was 88.1%.

Consider `c1ccc2c(c1)C(=NC1CCCCC1)NC2=NC1CCCCC1`, for which the viability was 26.7% (active).

Consider `Cc1cc(N)n2nc(-c3ccc(C(C)(C)C)cc3)cc2n1`, for which the viability was 24.9% (active).

For the compound `CC1=C/C(=N\OS(=O)(=O)c2ccccc2)C=CC1=O`, the viability is 1.29% (active).

For `Cc1nnc(SCC(=O)N2CCN(c3ccccc3)CC2)n1-c1ccccc1`, the viability was 93.5%.

Regarding `Cc1nnc(SC(C)C(=O)Nc2ccc(S(=O)(=O)NC3CCCCC3)cc2)s1` (stereo not drawn), the viability was 104%.

For the compound `N#CCSc1nc2c(c(=O)n1Cc1ccccc1)C1(CCCC1)Cc1ccccc1-2`, the viability was 101%.

Take `COc1nc(NC2CCCCC2)nc(N2CCCCCC2)n1`: the viability is 77.8%.

Regarding `O=C(O)CSc1nccn1-c1cccc(Cl)c1`, the viability was 105%.

Take `COc1ccccc1-n1nnnc1S(=O)(=O)Cc1ccc(Cl)cc1`: the viability is 11.8% (active).

Turning to `CC(C)(C)C(=O)Cn1c(NCCO)nc2ccccc21`, the viability is 95.1%.

For `C=C(C)CSc1nnc(-c2ccc(C)cc2)n1N`, the viability is 93.8%.
